Screening results (PubChem)
Compounds with a hit are over-represented: about 2.1% of the library has one in this group of screens.
aDG glyco act = increases alpha dystroglycan glycosylation; 360,000 compounds, 0.22% hits; activation, % at 10 µM; AID 624168; Pro5-aDG cells, alpha-DG glycosylation AlphaScreen (IIH6); 0% Pro5, 100% B10-LARGE cell signal;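 active = activation of at least 8% versus controls, or a plate z-score of at least 8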;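 also: Pro5 are CHO cells carrying HIG-tagged alpha-DG that lacks glycosylation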
COUP-TFII inh = blocks human COUP-TFII nuclear receptor; P24468; HEK293T NGFI-A luciferase reporter, luminescence; inhibition, % at 8.6 µM; 370,000 compounds, 0.7% hits;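 active = inhibition above a per-plate cutoff, mean inhibition of test wells between control levels plus 3 SD, cut at about 38% in these data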;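 also: cells cotransfected with COUP-TFII expression vector driving the NGFI-A reporter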
Target sequence (P24468 whole entry, looked up): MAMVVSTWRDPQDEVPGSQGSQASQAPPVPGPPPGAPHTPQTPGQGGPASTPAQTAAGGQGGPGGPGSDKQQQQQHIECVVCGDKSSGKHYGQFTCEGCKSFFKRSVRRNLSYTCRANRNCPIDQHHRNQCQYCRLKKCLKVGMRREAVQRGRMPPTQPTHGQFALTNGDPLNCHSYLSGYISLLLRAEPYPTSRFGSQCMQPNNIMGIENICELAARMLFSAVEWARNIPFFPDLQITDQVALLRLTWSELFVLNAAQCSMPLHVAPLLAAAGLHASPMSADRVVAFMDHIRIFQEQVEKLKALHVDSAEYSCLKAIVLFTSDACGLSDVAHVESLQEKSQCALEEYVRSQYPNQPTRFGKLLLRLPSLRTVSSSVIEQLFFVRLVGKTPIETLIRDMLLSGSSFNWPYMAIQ
Env fusion inh = blocks HIV Env-driven cell-cell fusion; 360,000 compounds, 1.1% hits; AID 651610; inhibition, % at 12.3 µM; HeLa-JRFL Env/CEM21 cell fusion, luciferase;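 active = mean replicate inhibition score of at least 50 and every replicate individually at or above 50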
GalR3 antag = blocks the human galanin receptor 3; O60755; AID 651719; inhibition, % at 3 µM; 360,000 compounds, 0.44% hits; HEK293 GalR3-CNG cAMP membrane potential fluorescence; galR3 body fused to GalR1 C-terminus;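 active = inhibition above the screen-wide average plus 3 SD, cut at about 13% in these data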;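 also: forskolin and galanin both at EC90 stimulate the cells; cAMP rise reported by CNG channel membrane potential dye signal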
Target sequence (O60755 1-299 limits assumed): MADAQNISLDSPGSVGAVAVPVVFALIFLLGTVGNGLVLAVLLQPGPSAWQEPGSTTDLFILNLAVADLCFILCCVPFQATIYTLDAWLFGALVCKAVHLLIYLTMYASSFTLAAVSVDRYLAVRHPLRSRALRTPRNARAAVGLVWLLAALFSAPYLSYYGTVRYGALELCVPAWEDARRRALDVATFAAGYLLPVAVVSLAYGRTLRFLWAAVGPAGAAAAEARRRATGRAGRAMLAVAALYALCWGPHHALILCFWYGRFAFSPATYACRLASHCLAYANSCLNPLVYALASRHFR
Gli-Sufu block = antagonists of Gli-Sufu signaling. Sufu-KO-LIGHT fibroblasts, Gli luciferase reporter luminescence. 340,000 compounds, 0.74% hits. AID 588413. inhibition, % at 5 µM;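 active = inhibition above about 55%, limit read from the data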
Gli antag conf = Gli-SUFU antagonism confirmation, single concentration; shares compounds with Gli-Sufu block; Sufu-KO-LIGHT cells, Gli luciferase reporter, luminescence; inhibition, % at 5 µM; 2,500 compounds, 40% hits; AID 602428;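 active = mean inhibition at 5 µM reaching about 45%, limit read from the data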
Gli cytotox = counter-screen for Gli-SUFU antagonists: cytotoxicity; shares compounds with Gli-Sufu block; Sufu-KO-LIGHT cells cytotoxicity, ATP luminescence; cytotoxicity, % at 5 µM; 2,500 compounds, 32% hits; AID 651994;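 active = mean cytotoxicity at 5 µM above about 25%, limit read from the data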;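 also: cells exposed to compound overnight for roughly 16 to 18 hours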
Wnt3a cs = Wnt3a reporter inhibition counter-screen | shares compounds with Gli-Sufu block | Wnt-LIGHT cells, Wnt3a-driven luciferase reporter, luminescence | inhibition, % at 6.25 µM | 2,500 compounds, 20% hits | AID 651995;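 active = mean inhibition above about 25%, limit read from the data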
GalR3 conf = confirmation of human galanin receptor 3 antagonists; shares compounds with GalR3 antag; HEK293 GalR3 CNG cAMP biosensor, membrane potential fluorescence; galR3 fused to GalR1 carboxy tail; challenged with forskolin and galanin at EC90; inhibition, % at 3 µM; 1,600 compounds, 59% hits; AID 652245;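 active = inhibition above the primary screen's cutoff, the mean inhibition of all screened compounds plus 3 SD, cut at about 13% in these data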
HEK-CNG parental = parental cell agonism counter-screen for GalR3 antagonists; shares compounds with GalR3 antag; HEK293-CNG parental cells, cAMP membrane potential fluorescence; normalised: DMSO wells 0%, forskolin wells 100%; activation, % at 3 µM; 1,600 compounds, 10% hits; AID 652268; in the data active = activation above about 1.3%
VP16 Luc counter = inhibits VP16 reporter, flagging COUP-TFII antagonist hits | 2,500 compounds, 25% hits | AID 687007 | HEK293 Gal4-VP16 luciferase reporter, luminescence | shares compounds with COUP-TFII inh | inhibition, % at 8.5 µM; in the data active = inhibition above about 13%
COUP-TFII conf = COUP-TFII (NR2F2) inhibition, confirmation assay | shares compounds with COUP-TFII inh | HEK293 NGFI-A luciferase reporter, luminescence | inhibition, % at 8.5 µM | 2,500 compounds, 45% hits | AID 687008;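 active = mean inhibition over three repeats above a set limit taken from the earlier primary screen, cut at about 38% in these data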
Of the large screens only hits and unclear results are named; the others gave an inactive call (follow-up assays come after a bar, where shown).

Cc1noc(C)c1NC(=O)Nc1ccc2c(c1)C(=O)N([C@@H](C)CO)C[C@H](C)[C@@H](CN(C)S(=O)(=O)c1c(C)noc1C)OCCCC[C@@H](C)O2	none (no result: aDG glyco act, COUP-TFII inh, GalR3 antag, Gli-Sufu block)
COc1ccc(C(CNC(=O)C(=O)Nc2ccc3c(c2)OCO3)N2CCN(C)CC2)cc1 (configuration not stated)	none
Cn1c(C2CCCN2C(=O)OC(C)(C)C)n[nH]c1=S (configuration not stated)	none | Gli antag conf inactive | Gli cytotox inactive | Wnt3a cs inactive
O=C(Cc1ccc(Cl)cc1Cl)Nc1ccncc1	COUP-TFII inh 50, Env fusion inh 73 | Gli antag conf inactive | Gli cytotox inactive | Wnt3a cs inactive | VP16 Luc counter inactive | COUP-TFII conf inactive
CCCCCCC[N+](CC)(CC)CCCCc1ccc(Cl)cc1	COUP-TFII inh 40.8, Gli-Sufu block 84.8 | Gli antag conf 87.8 | Gli cytotox 25.6 | Wnt3a cs inactive | VP16 Luc counter 14.8 | COUP-TFII conf inactive
CC(C)NC(=O)N(C)C[C@H]1Oc2ccc(NC(=O)Nc3ccc(C(F)(F)F)cc3)cc2CC(=O)N([C@@H](C)CO)C[C@@H]1C	none (no result: aDG glyco act, COUP-TFII inh, GalR3 antag, Gli-Sufu block)
COc1ccc(COc2ccccc2C(=O)NCc2ccccc2)cc1F	COUP-TFII inh 41 | Gli antag conf inactive | Gli cytotox inactive | Wnt3a cs inactive | VP16 Luc counter inactive | COUP-TFII conf inactive
N#C[C@H]1[C@H](c2ccc(C#CC3CCCCC3)cc2)[C@H](CO)N1C(=O)Cc1ccccn1	none (no result: aDG glyco act, COUP-TFII inh, GalR3 antag, Gli-Sufu block)
CN1CCN(c2ccc([N+](=O)[O-])cc2C(=O)c2ccc(Br)cc2)CC1	none
COC(=O)C12OCC34C(CC5C(C)=C(O)C(=O)CC5(C)C3C(O)C1O)OC(=O)C(OC(=O)C=C(C)C)C24 (configuration not stated)	COUP-TFII inh 93, Env fusion inh 64, Gli-Sufu block 91 | Gli antag conf 95 | Gli cytotox 76 | Wnt3a cs 105 | VP16 Luc counter inactive | COUP-TFII conf 86
S=C(NCc1ccc(Cl)cc1)Nc1ccncc1	COUP-TFII inh 58, Gli-Sufu block 63 | Gli antag conf 49 | Gli cytotox inactive | Wnt3a cs 36 | VP16 Luc counter 17 | COUP-TFII conf 44
CCN1CCN(/C=N/c2nc3c(s2)CCCC3)CC1	COUP-TFII inh 50.5 (no result: Env fusion inh) | Gli antag conf 69.7 | Gli cytotox inactive | Wnt3a cs 80.3 | VP16 Luc counter 25.1 | COUP-TFII conf 55.1
CCOC(=O)c1oc2cccc(O)c2c1C	none
Cc1cc(C)c(S(=O)(=O)NCc2ccncc2)c(C)c1	aDG glyco act 6.3, COUP-TFII inh 60.5, Env fusion inh inconclusive, GalR3 antag 94.4, Gli-Sufu block 58.3 | Gli antag conf 60.2 | Gli cytotox 27.8 | Wnt3a cs 43.3 | VP16 Luc counter inactive | COUP-TFII conf 54.1
NC(=O)CC(NC(=O)c1ccc(Br)cc1)c1ccc(N2CCN(c3ccccc3)CC2)c([N+](=O)[O-])c1 (configuration not stated)	none
Clc1ccc(C[n+]2cc(-c3ccccc3)n3c2CCCCC3)c(Cl)c1	COUP-TFII inh 42.2, Gli-Sufu block 85.6 | Gli antag conf 87.1 | Gli cytotox 44.1 | Wnt3a cs inactive | VP16 Luc counter inactive | COUP-TFII conf inactive
NC(=O)c1ccccc1OCC(=O)N1CCC(Cc2ccccc2)CC1	COUP-TFII inh 64.2, GalR3 antag 20.6 (no result: Env fusion inh) | Gli antag conf 45.8 | Gli cytotox inactive | Wnt3a cs 27.1 | GalR3 conf 14.6 | HEK-CNG parental inactive | VP16 Luc counter inactive | COUP-TFII conf 39.3
CCOC(=O)CC1CCCCN1C(=O)c1cc(COc2cccc3cnccc23)on1 (configuration not stated)	aDG glyco act 6.7, COUP-TFII inh 70.9, GalR3 antag 103.6, Gli-Sufu block 74.2 | Gli antag conf 62.3 | Gli cytotox inactive | Wnt3a cs inactive | GalR3 conf 110.6 | HEK-CNG parental inactive | VP16 Luc counter 16.3 | COUP-TFII conf 77.7
COc1ccc(/C=C2\SC(=S)N(CCCC(=O)N3CCCCC3CCO)C2=O)cc1 (configuration not stated)	COUP-TFII inh 54.3, Gli-Sufu block 65.7 | Gli antag conf inactive | Gli cytotox inactive | Wnt3a cs inactive | VP16 Luc counter 42.3 | COUP-TFII conf inactive
C[C@H](CO)N1C[C@H](C)[C@@H](CN(C)Cc2ccc(C(=O)O)cc2)OCCCC[C@H](C)Oc2ccc(NS(=O)(=O)c3ccc(Cl)cc3)cc2C1=O	none (no result: aDG glyco act, COUP-TFII inh, GalR3 antag, Gli-Sufu block)
O=C(CSc1nnc(Cn2nnc3ccccc32)o1)N(Cc1ccc(F)cc1)c1ccccc1	COUP-TFII inh 79, GalR3 antag 92, Gli-Sufu block 68 (no result: Env fusion inh) | Gli antag conf 57 | Gli cytotox 45 | Wnt3a cs inactive | GalR3 conf 114 | HEK-CNG parental inactive | VP16 Luc counter inactive | COUP-TFII conf 62
COc1cc(C[C@@H]2C(=O)OC[C@H]2Cc2ccc(OC)c(OC)c2)ccc1O	COUP-TFII inh 69.5, GalR3 antag 102.3, Gli-Sufu block 65.9 | Gli antag conf 57.3 | Gli cytotox 31.5 | Wnt3a cs 31.8 | VP16 Luc counter inactive | COUP-TFII conf 56.6
O=C(Nc1ccncc1)Nc1ccc(F)c(Cl)c1	none
CCOC(=O)CN1C(=O)C(C)(C)Oc2ccc(C(=O)Nc3ccccc3OC)cc21	none
O=C(c1cc(COc2cccc3cccnc23)on1)N1CCC[C@H]1CO	none (no result: Gli-Sufu block)
Cc1ccc(NC(=S)NCCSc2ccc(Cl)cc2)cc1	none
CCNC(=O)C[C@@H]1CC[C@H]2[C@H](COc3ccc(NC(=O)Nc4cccc(OC)c4)cc3C(=O)N2C)O1	none (no result: aDG glyco act, COUP-TFII inh, GalR3 antag, Gli-Sufu block)
COCc1cn(CC[C@H]2CC[C@H](NC(=O)Nc3ccc(Cl)cc3)[C@H](CO)O2)nn1	none (no result: aDG glyco act, COUP-TFII inh, GalR3 antag, Gli-Sufu block)
